Experimental data as given in PubChem BioAssay AID977607 (Broad Institute, 2014).
Among all 1,500 compounds or so, about 460 (31%) were called active. Roughly 1% stayed inconclusive and do not appear here.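 How the source made its calls: active means curve reaches 40% activation over neutral controls at an AC40 no higher than the top valid tested concentration; inconclusive means no clear call, values can overlap the other calls; inactive means signal moving opposite to the expected increase, and the rest.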 These entries were drawn from the full list. Entries with a potency or affinity are not part of this list.

assay: activators of glucose-dependent insulin secretion, dose response, cell-based, INS-1E, Gaussia luciferase, luminescence, cherry-pick, set 2 (AID 977607); conditions: INS-1E GLuc insulin secretion reporter, 2-3 h, active compounds read high; at 35 µM, 100% = signal doubled over neutral wells unless noted;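 further: 0% = median of the plate neutral control wells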

Max activation, inactive:
CCOc1ccc(CCNC(=O)CCNC(=O)c2ccco2)cc1OCC 12.9% [at 3.8 µM, 100% = signal doubled over neutral wells]
CC1(C)CC(=O)C(C=NC2CC(C)(C)NC(C)(C)C2)=C(O)C1 -17.1% [at 0.005 µM, 100% = signal doubled over neutral wells]
CCSc1nnc(-c2cccnc2)n1-c1ccc(C)c(Cl)c1 -13.6% [at 0.0016 µM, 100% = signal doubled over neutral wells]
CN(c1ccc(C(=O)N2CCN(Cc3ccccc3)CC2)cc1)S(=O)(=O)c1ccccc1 -44.5%
O=C(CN1C(=O)CCC1=O)Nc1cccc2c1C(=O)NC2=O -14.9% [at 1.2 µM, 100% = signal doubled over neutral wells]
CN(Cc1ccc(OCC(O)CN(C)Cc2ccccc2)cc1)Cc1nccn1C (stereo unspecified) -10.6% [at 0.0016 µM, 100% = signal doubled over neutral wells]
N=c1n(CCN2CCCCC2)c2ccccc2n1CC(O)COc1ccccc1 (stereo unspecified) -22.3% [at 1.2 µM, 100% = signal doubled over neutral wells]
O=C(NNC1CCN(Cc2ccccc2)CC1)c1ccccc1 -25% [at 3.8 µM, 100% = signal doubled over neutral wells]
Cc1cccc2[nH]c3c(N4CC=C(c5ccc(F)cc5)CC4)ncnc3c12 18.7% [at 1.2 µM, 100% = signal doubled over neutral wells]
FC(F)(F)c1cc(-c2ccccc2)nc(-n2cc(Cl)cn2)n1 -21.3% [at 0.015 µM, 100% = signal doubled over neutral wells]
CCN(C[C@H]1N[C@@](CC)(C(=O)OC)[C@H]2C(=O)N(C)C(=O)[C@@H]12)S(=O)(=O)c1ccc(OC)cc1 -12.8% [at 0.42 µM, 100% = signal doubled over neutral wells]
COc1ccc(F)cc1C(=O)C1CCCN(C(=O)c2ccc(C(C)=O)s2)C1 (stereo unspecified) -19.8%
COc1ccc(C(=O)C2CCCN(Cc3cccn3-c3nccs3)C2)cc1OC (stereo unspecified) -15.9% [at 0.005 µM, 100% = signal doubled over neutral wells]
CC(C)C[C@H](NC(=O)c1nc[nH]c1C(=O)NC1CCN(C(=O)OC(C)(C)C)CC1)C(=O)OC(C)(C)C 60.6%
CCOC(=O)c1[nH]cnc1C(=O)NC(C)C -21.9% [at 0.135 µM, 100% = signal doubled over neutral wells]
CN1C(=O)NC(c2ccc(O)cc2)C2=C1CN(c1ccccc1)C2=O (stereo unspecified) -22.4% [at 3.8 µM, 100% = signal doubled over neutral wells]
CC(C)c1c(C(=O)N/N=C/c2cccc3ccccc23)nnn1-c1nonc1N -43.8%
O=C(COc1ccccc1Cl)NNC(=O)c1ccc2nc[nH]c2c1 15.8% [at 1.2 µM, 100% = signal doubled over neutral wells]
COC(=O)C[C@@H]1OC[C@H](C(C)C)N1S(=O)(=O)c1ccc(C)cc1 -15.5%
O=C(COC(=O)c1ncc(Cl)c(Cl)c1Cl)NC1CCS(=O)(=O)C1 (stereo unspecified) -18.3%
CCSc1ccc2nnc(-c3ccc(F)cc3)n2n1 -17.1% [at 0.135 µM, 100% = signal doubled over neutral wells]
C=CCNc1sc(C(=O)C2CC2)c(N)c1C#N -24.8% [at 0.0016 µM, 100% = signal doubled over neutral wells]
COCCNc1nc(NC(C)C)nc2ccsc12 -19.2% [at 0.046 µM, 100% = signal doubled over neutral wells]
COc1ccc(Nc2nc(NCc3cccs3)nc3ccsc23)cc1OC -40.6%
Cc1cc(NC(=O)COC(=O)c2oc3c(Cl)cccc3c2C)no1 -17.9% [at 11 µM, 100% = signal doubled over neutral wells]
CCCOC(=O)Nc1ccc(S(=O)(=O)Nc2ncccn2)cc1 -14.1% [at 11 µM, 100% = signal doubled over neutral wells]
CCOC(=O)c1cnc2ccc(OCC)cc2c1N1CCN(c2ccccc2)CC1 -39.9%
O=C(c1cccc(F)c1)N1CCCc2ccccc21 -18.1% [at 0.015 µM, 100% = signal doubled over neutral wells]
CCOc1nc(Nc2ccccc2F)nc(OCC)n1 -23.2% [at 0.0016 µM, 100% = signal doubled over neutral wells]
COc1nc(Nc2ccccc2)nc(OC)n1 -12% [at 0.0016 µM, 100% = signal doubled over neutral wells]
COc1ccc(S(=O)(=O)Nc2cccc(-c3ccc4nncn4n3)c2)cc1F -16.1% [at 0.046 µM, 100% = signal doubled over neutral wells]
C=CCOc1cccc(C(=O)N2CCC(CCC(=O)NC3CC3)CC2)c1 -8.53% [at 1.2 µM, 100% = signal doubled over neutral wells]
C[C@@H]1CN([C@@H](C)CO)C(=O)c2cc(Br)cnc2O[C@H]1CN(C)C(=O)C1CC1 -19.6% [at 0.0016 µM, 100% = signal doubled over neutral wells]
NC(=O)C1CCN(c2nc(-c3ccccc3)nc3ccccc23)CC1 -15.2% [at 3.8 µM, 100% = signal doubled over neutral wells]
Cc1ccccc1Nc1c(-c2ccncc2)nc2ccc(Cl)cn12 -30.7%
COc1ccc(C(=O)c2ccc(OC)c(OC)c2)cc1 -16.7% [at 0.42 µM, 100% = signal doubled over neutral wells]
CCOC(=O)c1sc2nc(-c3ccccc3)ccc2c1N -12.9%
C[C@@H](NC(=O)C[C@@H]1C[C@@H]2c3cc(NC(=O)Nc4ccccc4F)ccc3O[C@@H]2[C@@H](CO)O1)c1ccccc1 34.4% [at 0.015 µM, 100% = signal doubled over neutral wells]
COc1ccc(-n2c(=S)[nH]c3cc(C(=O)Nc4ccc(OC)c(OC)c4)ccc3c2=O)cc1 -16.1% [at 0.0016 µM, 100% = signal doubled over neutral wells]
COc1ccc(C(=O)Nc2cccnc2Cl)cc1OC -21.1% [at 0.0016 µM, 100% = signal doubled over neutral wells]
O=C(Cc1csc(NC(=O)c2ccccc2)n1)NO -12.5% [at 0.42 µM, 100% = signal doubled over neutral wells]
O=S(=O)(c1ccc(-c2csc(Nc3ccc(Br)cc3)n2)cc1)N1CCCC1 -14.1% [at 0.42 µM, 100% = signal doubled over neutral wells]
CS(=O)(=O)N1CCCCC1c1cc(C(=O)Nc2cccc3c2CCCC3)no1 (stereo unspecified) -21.9% [at 0.0016 µM, 100% = signal doubled over neutral wells]
Cc1ccc(S(=O)(=O)NCc2csc(-c3cccs3)n2)cc1 -16% [at 0.42 µM, 100% = signal doubled over neutral wells]
COc1ccc(CCN(C)C(=O)C(CCSC)NC(=O)c2ccco2)cc1OC (stereo unspecified) 35.3%
Nc1nc(N)nc(-c2ccc(Cl)cc2)n1 24.3%
CC(C)(C)NC(=O)N1c2ccccc2Sc2ccccc21 -17.6% [at 0.42 µM, 100% = signal doubled over neutral wells]
CC(=O)c1c(C)oc2ccc(NS(=O)(=O)c3ccc(F)cc3C)cc12 -28.4%
CS(=O)(=O)c1nc(S(=O)(=O)c2ccc(Cl)cc2)c(N2CCCCCC2)s1 -34.1%
Cc1nc2ccccc2c(=O)n1CCCN1CCOCC1 -15.9% [at 0.046 µM, 100% = signal doubled over neutral wells]
COc1nc(-c2ccccc2)c2cc(C)ccc2n1 42.4% [at 1.2 µM, 100% = signal doubled over neutral wells]
Cc1ccc2c(c1)c(-c1ccccc1)nc1nncn12 -21.1% [at 1.2 µM, 100% = signal doubled over neutral wells]
CCN(CC)C(=O)n1c(Cc2ccccc2)nc2ccccc21 -14.4% [at 0.005 µM, 100% = signal doubled over neutral wells]
CCCc1cc2c(OC)ccc(O)c2c(=O)n1C -19.2% [at 0.42 µM, 100% = signal doubled over neutral wells]
CCOc1ccc(NC(=O)[C@@H](NC(=O)OCc2ccccc2)[C@@H](C)CC)cc1 -32.5% [at 11 µM, 100% = signal doubled over neutral wells]
CCCNC(=O)c1ccccc1NC(=O)COc1ccc(OC)cc1 -16% [at 11 µM, 100% = signal doubled over neutral wells]
